Screening results (PubChem BioAssay)
In the library only some 21% were active in any assay of this set; here they are far more common.
AMA1 RON2 block – AMA1-RON2 (P. falciparum) interaction inhibition; AlphaScreen AMA1-biotinylated RON2 peptide binding; Potency, µM (doses to about 58.2 µM), actives largely listed as inhibitors; 0.2% of 360,000 active; further: nearly all actives have a fitted effect of over 45% in size
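AMA1 (3D7) with his tag at 25 nM final met compounds first, then biotinylated RON2 peptide at 25 nM; detection used donor plus acceptor beads, 10 µg/mL apiece, read by AlphaScreen after 30 min at room temperature.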
Pf growth 96h – P. falciparum growth inhibition at 96 hour, primary screen for plastid delayed-death inhibitors; Potency, µM (doses to about 28.7 µM), usual class: inhibitors; P. falciparum luciferase reporter growth, 96 h; 6.9% of 320,000 active
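Infected RBCs, 2% Hct / 0.05% parasitemia final; luciferase-reporter P. falciparum; cpd 96 h, 37 C, 5% CO2; luciferase detection reagent; luminescence.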
CHX counter – counter-screen hit for Shiga toxin inhibitors, cycloheximide | cell reporter, cycloheximide protein synthesis inhibition counterscreen | 12% of 300,000 active | max response, % | AID 2314; in the data active means max response mostly above about 13%, no sharp cut-off; inactive means mostly below about 14%; further: read at 38.3 µM for the half of the compounds with a filed dose
Pf growth 48h – P. falciparum growth inhibition at 48 hours (one generation). P. falciparum luciferase growth in erythrocytes, 48 h. Potency, µM (highest dose often 28.7 µM), actives largely listed as inhibitors. 5.9% of 310,000 active. AID 504832
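Parasite viability was followed by luminescence of a genomically integrated firefly luciferase. Cultures held 0.1% parasitemia at 2% hematocrit (final), incubated under 5% CO2 at 37 C.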
HCV inh – blocks hepatitis C virus. Huh7.5.1 HCVcc-Cre infection, luciferase reporter, 44 h. Potency, µM (doses to about 41.8 µM), most hits filed as inhibitors. 3.4% of 340,000 active. AID 651820
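HCVcc-Cre virus at an moi near 0.5 was added right after compound to cells cultured 4 h from seeding (1,000 cells/well). Luciferase activity was determined 44 h later, 15 min after substrate addition at RT.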
Shiga inhibitor – inhibitors of Shiga toxin in Vero cells; AID 2315; 9.2% of 290,000 active; inhibition, % at 38.7 µM; Vero cells, Shiga toxin protein synthesis inhibition reporter; in the data active means inhibition mostly above about 28%, no sharp cut-off; inactive means mostly below about 43%
Hits are given with their value; – = inactive; ? = inconclusive; · = not tested or not shown; [ ] = dose if it differs, or a comment. Unless noted, the call rests on the fitted dose curve; in most records, active means well fitted curve in the direction sought with a large enough effect; inconclusive means small, poorly fitted or top-dose-only effect, or another doubt; inactive means no such curve, though single readings can be large; an effect the other way counts as inactive or inconclusive.

SMILES	AMA1 RON2 block	Pf growth 96h	CHX counter	Pf growth 48h	HCV inh	Shiga inhibitor
O=C(N/N=C/c1cc(Cl)ccc1O)C(=O)Nc1ccccc1OC(F)(F)C(F)F	–	–	–	?	?	–
COc1ccccc1CN(C)C[C@@H]1OCc2cnnn2CCCC(=O)N([C@@H](C)CO)C[C@H]1C	–	·	·	·	·	·
CN(c1ccc(OC(=O)CN2C(=O)NC3(CCCC3)C2=O)cc1)S(=O)(=O)c1ccccc1	–	–	·	–	–	·
CCCCc1ccc(Nc2nc(CCC)cc(=O)[nH]2)cc1	–	·	–	10µM	–	–
Cc1cc(C)nc(NC(=NCCc2c[nH]c3ccccc23)NC(=O)Nc2ccc(Cl)c(Cl)c2)n1	–	2.1µM	–	?	?	–
O=C(Nc1nnc(C2CC2)s1)C1COc2ccccc2O1 (configuration not stated)	–	–	34	–	–	–
C=CCOc1nc(-c2ccncc2)nc2ccccc12	–	–	–	7.4µM	5µM	–
COc1ccc([C@@H]2C[C@H]3CN(Cc4ccccc4OC)C(=O)[C@]34CCCN24)cc1C	–	–	–	–	?	–
Cc1ccc(NS(=O)(=O)c2c(C)nc3sccn3c2=O)cc1C	–	?	–	–	–	–
O=C(OCc1cn([C@@H]2CN(C(=O)C3CCCCC3)[C@@H](c3ccc(Cl)cc3)C[C@H]2O)nn1)c1ccccc1	–	·	·	·	·	·
Cc1noc(NS(=O)(=O)c2ccc(N/C=C/C(=O)c3cccnc3)cc2)c1C	–	–	16	–	–	43
O=C(c1ccco1)N1N=C(c2ccccc2O)CC1c1cccs1 (configuration not stated)	–	·	·	·	·	·
Cn1c(NCc2ccc(Cl)cc2)nc2ccccc21	–	–	38	–	?	56
CCOC(=O)C1CC(CN2C(=O)c3ccccc3C2=O)OC1=O (configuration not stated)	–	·	·	·	–	·
O=C1c2ccc([N+](=O)[O-])cc2C(=O)N1Cc1cccnc1	–	–	–	–	–	–
CCOc1ccc(-c2cccc(NS(=O)(=O)c3cccc([N+](=O)[O-])c3)c2)nn1	–	·	·	·	·	·
CNCc1cc(Br)c(OCC(=O)Nc2ccccc2OC)c(OC)c1	–	–	–	?	?	–
O=C(NCCCc1ccccc1)c1ccc(CS(=O)Cc2ccc(Cl)cc2)o1 (configuration not stated)	–	?	–	–	?	–
C(=C\c1ccccc1)/C=N/Nc1nc2ccccc2s1	–	–	34.0	–	–	95.2
COc1ccc(CCCc2nnc(SCC(=O)Nc3nc(C)cs3)n2C)cc1	–	·	–	10µM	–	–
O=C(NCCOc1ccccc1)C1CCC(=O)N(CCc2ccc(Cl)cc2)C1 (configuration not stated)	–	?	19.4	–	–	–
COc1ccc(-n2nc(C(=O)NCC(=O)NC(C)C)c3ccccc3c2=O)cc1	–	–	–	–	–	–
CCOc1ccccc1Oc1coc2cc(O)ccc2c1=O	–	–	–	–	–	–
O=C(NC1CCCCC1)C(=S)NC1CCCCC1	·	–[5.75 µM]	–	–	·	–
COc1ccccc1-c1coc2cc(OC(=O)/C=C/c3ccccc3)ccc2c1=O	–	?	–	–	–	–
SMILES	AMA1 RON2 block	Pf growth 96h	CHX counter	Pf growth 48h	HCV inh	Shiga inhibitor
CSc1ncccc1C(=O)Nc1ccc2nc(C)sc2c1	–	–	19	–	–	50
NC(=O)NS(=O)(=O)Oc1ccccc1	–	–	–	–	–	–
Cc1cccc(C)c1OCC(=O)Nc1ncn[nH]1	–	–	–	–	–	–
COc1ccc(N=C2NC(=O)S/C2=C\c2ccc(N(C)C)cc2)cc1	–	–	33.7	–	–	59.9
COC(=O)c1ccc(NC(=O)CSc2nccn2CCc2ccccc2)cc1	–	·	44	–	–	–
O=c1[nH]n(-c2ncnc3c2cnn3-c2ccccc2)c(=O)c2ccccc12	–	–	–	–	–	–
COC1=Nc2ccccc2/C=C\c2ccccc21	–	·	·	·	·	·
